Compounds without any hit were thinned out: in the full panel of roughly 79,000, 15% have a hit. Calls of active or inactive are those of the source. Rule as the data show it: active = growth inhibition above about 70%; inactive = the rest.
Experiments:
[1] = NCI Yeast Anticancer Drug Screen. Data for the rad52 strain (AID 147);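 also: 0% = growth of vehicle-treated control cultures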; settings: S. cerevisiae rad52 mutant growth inhibition, hits give high values
Procedure, shortened: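 DNA repair-defective yeast; compound exposure; growth scored against vehicle controls.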

[2] = NCI Yeast Anticancer Drug Screen. Data for the wt1 strain (AID 149);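 also: 0% = growth of vehicle-treated wt1 cultures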; settings: S. cerevisiae wt1 strain (SPY 50644) growth inhibition, hits give high values
Procedure, shortened: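 Vehicle-normalised growth inhibition; strain wt1; compound exposure.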

[3] = NCI Yeast Anticancer Drug Screen. Data for the rad50EPP+ strain (AID 151);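 also: 0% = growth of vehicle-treated control cultures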; settings: S. cerevisiae rad50 mutant strain, hits give high values
Procedure, shortened: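 rad50EPP+ yeast treated with test compounds. Readout: growth vs vehicle control.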

[4] = NCI Yeast Anticancer Drug Screen. Data for the mgt1 strain (AID 153); settings: S. cerevisiae mgt1 mutant growth inhibition, hits give high values
Procedure, shortened: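 Growth inhibition relative to vehicle controls was scored for the mgt1 yeast strain after compound exposure.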

[5] = NCI Yeast Anticancer Drug Screen. Data for the rad50 strain (AID 155);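 also: 0% = growth of vehicle-only cultures of the same strain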; settings: S. cerevisiae rad50 strain growth inhibition, hits give high values
Procedure, shortened: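 A DNA repair-deficient yeast mutant serves as the test organism; compound-induced growth inhibition is calculated against vehicle-treated cells.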

[6] = NCI Yeast Anticancer Drug Screen. Data for the mec2-1 strain (AID 157); settings: S. cerevisiae mec2-1 strain, hits give high values
Procedure, shortened: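 Growth inhibition is read against vehicle-treated controls after compound exposure of the mec2-1 yeast strain, which is defective in DNA damage repair or cell cycle control.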

[7] = NCI Yeast Anticancer Drug Screen. Data for the rad14 strain (AID 159);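 also: 0% = growth of vehicle-treated control cultures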; settings: S. cerevisiae rad14 strain growth inhibition, hits give high values
Procedure, shortened: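 Vehicle-treated cultures served as the baseline for growth inhibition of a DNA repair-mutant yeast strain exposed to each compound.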

[8] = NCI Yeast Anticancer Drug Screen. Data for the sgs1 mgt1 strain (AID 161);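 also: 0% = growth of cultures given vehicle only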; settings: S. cerevisiae sgs1 mgt1 strain, hits give high values
Procedure, shortened: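 Yeast cells carrying a defined DNA-repair defect were exposed to test compounds. Growth inhibition was measured relative to vehicle-treated controls.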

[9] = NCI Yeast Anticancer Drug Screen. Data for the CLN2oe strain (AID 163);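 also: 0% = growth of vehicle-only control cultures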; settings: S. cerevisiae CLN2oe strain, hits give high values
Procedure, shortened: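 Compound-treated yeast; growth vs vehicle ctrl = % inhibition. Genetically altered strain (cell-cycle control).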

[10] = NCI Yeast Anticancer Drug Screen. Data for the cln2 rad14 strain (AID 165);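 also: 0% = growth equal to vehicle treated cultures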; settings: S. cerevisiae cln2 rad14 strain, hits give high values
Procedure, shortened: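 Growth inhibition, relative to vehicle-treated controls, is the read-out. The test organism is a yeast strain with defined genetic alterations, cln2 rad14.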

[11] = NCI Yeast Anticancer Drug Screen. Data for the bub3 strain (AID 167); settings: S. cerevisiae bub3 mutant strain, hits give high values
Procedure, shortened: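 Inhibition values come from growth of compound-treated mutant yeast normalised to vehicle-treated controls.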

[12] = NCI Yeast Anticancer Drug Screen. Data for the wt2 strain (AID 169);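 also: 0% = growth of vehicle-treated yeast cultures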; settings: S. cerevisiae wt2 strain growth inhibition, hits give high values
Procedure, shortened: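 Compound exposure of yeast; growth compared with vehicle controls; inhibition reported.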

[13] = NCI Yeast Anticancer Drug Screen. Data for the mlh1 strain (AID 171);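 also: 0% = growth of vehicle-treated control cultures of the same strain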; settings: S. cerevisiae mlh1 strain growth inhibition, hits give high values
Procedure, shortened: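 Compounds are applied to a genetically altered yeast strain, and its growth is compared with that of vehicle-treated cultures to give percent inhibition.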

[14] = NCI Yeast Anticancer Drug Screen. Data for the sgs1 strain (AID 173);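 also: 0% = growth of vehicle-only control cultures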; settings: S. cerevisiae sgs1 mutant, hits give high values
Procedure, shortened: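 Compounds applied to genetically altered yeast; growth compared with vehicle-treated cultures to give % inhibition.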

[15] = NCI Yeast Anticancer Drug Screen. Data for the mlh1 rad18 strain (AID 175); settings: S. cerevisiae mlh1 rad18 strain growth inhibition, hits give high values
Procedure, shortened: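 Cells of a genetically altered yeast strain, deficient in DNA damage repair, were treated with compound. Their growth was then compared with that of vehicle-treated cultures to give inhibition.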

[16] = NCI Yeast Anticancer Drug Screen. Data for the rad18 strain (AID 177); settings: S. cerevisiae rad18 mutant growth inhibition, hits give high values
Procedure, shortened: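 Compounds are applied to a repair-deficient yeast strain, and growth is compared with that of vehicle-treated cultures to give percent inhibition.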

[17] = at 5.0 µM (retest, dose inferred, filed as 0.5)
[18] = at 50.0 µM (retest, dose inferred, filed as 5.0)

Measured: growth inhibition

OC1CSCCCSCCSCCCSC1
active: [11]; [18] 82%
inactive: [1]; at 1.2 µM -53% | [1]; at 3.7 µM -55% | [1]; at 11.0 µM -49% | [1]; at 33.0 µM -61% | [1]; at 100.0 µM -48% | [2]; at 1.2 µM -12% | [2]; at 3.7 µM -16% | [2]; at 11.0 µM -22% | [2]; at 33.0 µM -25% | [2]; at 100.0 µM -25% | [3]; at 1.2 µM -30% | [3]; at 3.7 µM -52% | [3]; at 11.0 µM -49% | [3]; at 33.0 µM -29% | [3]; at 100.0 µM -35% | [4]; at 1.2 µM -5% | [4]; at 3.7 µM -6% | [4]; at 11.0 µM -10% | [4]; at 33.0 µM -9% | [4]; at 100.0 µM -29% | [5]; at 1.2 µM -28% | [5]; at 3.7 µM -27% | [5]; [17] -11% | [5]; at 11.0 µM -3% | [5]; at 33.0 µM -2% | [5]; [18] -14% | [5]; at 50.0 µM 12.3% | [5]; at 100.0 µM -25% | [6]; at 1.2 µM -22% | [6]; at 3.7 µM -27% | [6]; [17] -48% | [6]; at 11.0 µM -21% | [6]; at 33.0 µM 4% | [6]; [18] 5% | [6]; at 50.0 µM 20.5% | [6]; at 100.0 µM -29% | [7]; at 1.2 µM -35% | [7]; at 3.7 µM -37% | [7]; at 11.0 µM -28% | [7]; at 33.0 µM -36% | [7]; at 100.0 µM -47% | [8]; [17] -1% | [8]; [18] 4% | [8]; at 50.0 µM 28.7% | [9]; at 1.2 µM -5% | [9]; at 3.7 µM -12% | [9]; at 11.0 µM 3% | [9]; at 33.0 µM 17% | [9]; at 100.0 µM 1% | [10]; [17] 12% | [10]; [18] 25% | [10]; at 50.0 µM 10.7% | [11]; at 1.2 µM -8% | [11]; at 3.7 µM 0% | [11]; [17] 16% | [11]; at 11.0 µM 16% | [11]; at 33.0 µM 64% | [11]; at 50.0 µM 69.2% | [11]; at 100.0 µM 68% | [12]; at 1.2 µM -30% | [12]; at 3.7 µM -17% | [12]; at 11.0 µM -16% | [12]; at 33.0 µM -31% | [12]; at 100.0 µM -22% | [13]; at 1.2 µM -4% | [13]; at 3.7 µM 16% | [13]; at 11.0 µM 2% | [13]; at 33.0 µM 16% | [13]; at 100.0 µM -17% | [14]; at 1.2 µM -9% | [14]; at 3.7 µM -5% | [14]; at 11.0 µM -10% | [14]; at 33.0 µM -14% | [14]; at 100.0 µM -24%

O=C1C2CC[C@@H]3C(=O)C(Cl)(Cl)[C@@H]3CCC2C1(Cl)Cl (stereo partly drawn)
active: [1]; at 100.0 µM 76% | [5]; [18] 70% | [5]; at 50.0 µM 83.3% | [6]; at 50.0 µM 81.9% | [8]; at 50.0 µM 84.6% | [10]; at 50.0 µM 78.8% | [11]; at 50.0 µM 70.8% | [15]; [18] 88% | [15]; at 50.0 µM 79.2% | [16]; at 3.7 µM 85% | [16]; at 11.0 µM 94% | [16]; at 33.0 µM 95% | [16]; at 100.0 µM 96%
inactive: [1]; at 1.2 µM 12% | [1]; at 3.7 µM 25% | [1]; at 11.0 µM 46% | [1]; at 33.0 µM 69% | [2]; at 1.2 µM 0% | [2]; at 3.7 µM 1% | [2]; at 11.0 µM 2% | [2]; at 33.0 µM 9% | [2]; at 100.0 µM 12% | [3]; at 1.2 µM 8% | [3]; at 3.7 µM 15% | [3]; at 11.0 µM 37% | [3]; at 33.0 µM 56% | [3]; at 100.0 µM 50% | [4]; at 1.2 µM -2% | [4]; at 3.7 µM -1% | [4]; at 11.0 µM 8% | [4]; at 33.0 µM -2% | [4]; at 100.0 µM 4% | [5]; at 1.2 µM 5% | [5]; at 3.7 µM 12% | [5]; [17] 19% | [5]; at 11.0 µM -2% | [5]; at 33.0 µM 33% | [5]; at 100.0 µM 37% | [6]; at 1.2 µM 2% | [6]; at 3.7 µM 6% | [6]; [17] -2% | [6]; at 11.0 µM 11% | [6]; at 33.0 µM 21% | [6]; [18] 49% | [6]; at 100.0 µM 24% | [7]; at 1.2 µM 0% | [7]; at 3.7 µM 3% | [7]; at 11.0 µM 6% | [7]; at 33.0 µM 13% | [7]; at 100.0 µM 22% | [8]; [17] 18% | [8]; [18] 67% | [9]; at 1.2 µM 3% | [9]; at 3.7 µM 0% | [9]; at 11.0 µM 5% | [9]; at 33.0 µM 10% | [9]; at 100.0 µM 20% | [10]; [17] 2% | [10]; [18] 22% | [11]; at 1.2 µM 1% | [11]; at 3.7 µM 2% | [11]; [17] -30% | [11]; at 11.0 µM 12% | [11]; at 33.0 µM 10% | [11]; [18] 10% | [11]; at 100.0 µM 11% | [12]; at 1.2 µM 1% | [12]; at 3.7 µM 3% | [12]; at 11.0 µM 7% | [12]; at 33.0 µM 10% | [12]; at 100.0 µM 14% | [13]; at 1.2 µM 1% | [13]; at 3.7 µM 1% | [13]; at 11.0 µM 4% | [13]; at 33.0 µM 10% | [13]; at 100.0 µM 9% | [14]; at 1.2 µM -21% | [14]; at 3.7 µM 20% | [14]; at 11.0 µM 33% | [14]; at 33.0 µM 51% | [14]; at 100.0 µM 53% | [15]; [17] 31% | [16]; at 1.2 µM 59%

— PubChem BioAssay (NCI)
